Data published in PubChem BioAssay (Tox21).
Records with an inconclusive call do not appear. Activity calls are given as the source filed them. Unless noted, the call rests on the fitted dose curve; in most records, active means well fitted curve in the direction sought with a large enough effect in the repeat runs; inconclusive means weak or mixed curves; inactive means no such curve, though single readings can be large; an effect the other way counts as inactive or inconclusive.

Experiments:
[1] = qHTS assay to identify small molecule agonists of the peroxisome proliferator-activated receptor delta (PPARd) signaling pathway - cell viability counter screen (AID 743211); further: nearly all actives have a fitted effect of over 55% in size; further: potency means the concentration at half of the fitted maximal effect
Outline: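 qHTS cell viability: PPARd-bla HEK293H; 17 h cpd, 37C; CellTiter-Glo, luminescence at 30 min RT.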

[2] = biological target: Peroxisome proliferator-activated receptor delta (Homo sapiens) (UniProt Q03181); test: qHTS assay to identify small molecule agonists of the peroxisome proliferator-activated receptor delta (PPARd) signaling pathway (AID 743212; calls by dose curve)
Outline: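 GeneBLAzer UAS-bla HEK293H cells carrying a PPARδ construct were exposed to compounds at 37 °C. Beta-lactamase activity was read by FRET fluorescence after 2 h at room temperature with LiveBLAzer B/G substrate.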

[3] = qHTS assay to identify small molecule antagonists of the peroxisome proliferator-activated receptor delta (PPARd) signaling pathway - cell viability counter screen (AID 743213); further: nearly all actives have a fitted effect of over 50% in size; further: potency means the concentration at half of the fitted maximal effect
Outline: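 In this counter screen, HEK293H cells carrying a UAS-beta-lactamase reporter are co-treated with test compounds and 300 nM L165041 (final) for 17 h at 37 C; cell viability is quantified by CellTiter-Glo luminescence.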

[4] = biological target: Bile acid receptor (Homo sapiens) (UniProt Q96RI1); test: qHTS assay to identify small molecule antagonists of the farnesoid-X-receptor (FXR) signaling pathway (AID 743217; active means well fitted inhibition curve with a large enough effect in the signal ratio in the repeat runs, not every such curve was filed as active; the % refers to the signal ratio)
Outline: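 Antagonist mode against 50 uM (final) chenodeoxycholic acid stimulation in FXR-bla HEK 293T cells, 16 h at 37 °C. Inhibition detected as reduced beta-lactamase activity via LiveBLAzer B/G FRET fluorescence after 2 h at room temperature.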

[5] = qHTS assay to identify small molecule agonists of the farnesoid-X-receptor (FXR) signaling pathway - cell viability counter screen (AID 743218); further: nearly all actives have a fitted effect of over 45% in size; further: potency means the concentration at half of the fitted maximal effect
Outline: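 Cytotoxicity counter-screen run in parallel, same wells: FXR-UAS-bla HEK 293T cells dosed 16 h at 37 C, viability read by CellTiter-Glo luminescence after 30 min at room temperature.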

[6] = biological target: Bile acid receptor (Homo sapiens) (UniProt Q96RI1); test: qHTS assay to identify small molecule agonists of the farnesoid-X-receptor (FXR) signaling pathway (AID 743220; active means well fitted activation curve with a large enough effect in the signal ratio in the repeat runs, not every such curve was filed as active; the % refers to the signal ratio)
Outline: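 Beta-lactamase reporter under UAS control in GeneBLAzer FXR HEK 293T cells (5000/well) measured with LiveBLAzer FRET substrate after 2 h at room temperature. Compound exposure lasted 16 h at 37C.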

[7] = biological target: Vitamin D3 receptor (Homo sapiens) (UniProt P11473); test: qHTS assay to identify small molecule agonists of the vitamin D receptor (VDR) signaling pathway (AID 743222; calls by dose curve)
Outline: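 Quantitative HTS agonist-mode screen: compounds in DMSO were pin-transferred onto VDR-bla cells and incubated 16 h at 37C, 5% CO2. Reporter activity was detected with LiveBLAzer B/G FRET substrate after 2 h at room temperature.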

[8] = biological target: Peroxisome proliferator-activated receptor delta (Homo sapiens) (UniProt Q03181); test: qHTS assay to identify small molecule antagonists of the peroxisome proliferator-activated receptor delta (PPARd) signaling pathway (AID 743215; active means well fitted inhibition curve with a large enough effect in the signal ratio in the repeat runs, not every such curve was filed as active; the % refers to the signal ratio;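 further: cells stimulated with agonist L165041 at 300 nM final during compound exposure; series mostly up to about 62 µM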)
Outline: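 Inhibition of L165041-driven (300 nM final) PPARd signaling is scored in HEK293H UAS-bla cells. Exposure lasts 17 h at 37 C; beta-lactamase activity is then read by FRET substrate fluorescence after 2 h at room temperature.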

[9] = qHTS assay to identify small molecule antagonists of the farnesoid-X-receptor (FXR) signaling pathway - cell viability counter screen (AID 743221; active means well fitted cell-killing curve with a large enough effect in the repeat runs, not every such curve was filed as active; further: nearly all actives have a fitted effect of over 50% in size)
Outline: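 After a 5 h settling period, FXR-bla HEK 293T cells receive compound and chenodeoxycholic acid (50 uM final) and incubate 16 h at 37 C; CellTiter-Glo luminescence, read after 30 min at room temperature, reports cell viability.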

[10] = biological target: Vitamin D3 receptor (Homo sapiens) (UniProt P11473); test: qHTS assay to identify small molecule antagonists of the vitamin D receptor (VDR) signaling pathway (AID 743223; active means well fitted inhibition curve with a large enough effect in the signal ratio in the repeat runs, not every such curve was filed as active; the % refers to the signal ratio)
Outline: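 Reporter line VDR-bla; stimulus 1alpha,25-(OH)2 vitamin D3, 3 nM final; compound co-addition, 16 h 37C/5% CO2; LiveBLAzer B/G substrate 2 h RT; fluorescence intensity.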

Measured: Potency

Chain of Vitamin D3 receptor (Homo sapiens) (P11473 whole entry, looked up): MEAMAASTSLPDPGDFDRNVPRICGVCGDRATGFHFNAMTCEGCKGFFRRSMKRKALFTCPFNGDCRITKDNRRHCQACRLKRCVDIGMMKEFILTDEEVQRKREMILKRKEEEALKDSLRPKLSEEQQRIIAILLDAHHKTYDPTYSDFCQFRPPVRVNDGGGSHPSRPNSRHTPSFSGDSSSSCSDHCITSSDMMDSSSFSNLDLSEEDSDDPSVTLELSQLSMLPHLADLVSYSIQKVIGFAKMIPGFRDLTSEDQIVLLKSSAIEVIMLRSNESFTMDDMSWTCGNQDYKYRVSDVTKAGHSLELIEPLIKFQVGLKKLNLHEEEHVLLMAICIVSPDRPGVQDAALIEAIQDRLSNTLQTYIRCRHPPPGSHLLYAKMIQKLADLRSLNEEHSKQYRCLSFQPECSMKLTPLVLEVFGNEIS
Chain of Bile acid receptor (Homo sapiens) (Q96RI1 whole entry, looked up): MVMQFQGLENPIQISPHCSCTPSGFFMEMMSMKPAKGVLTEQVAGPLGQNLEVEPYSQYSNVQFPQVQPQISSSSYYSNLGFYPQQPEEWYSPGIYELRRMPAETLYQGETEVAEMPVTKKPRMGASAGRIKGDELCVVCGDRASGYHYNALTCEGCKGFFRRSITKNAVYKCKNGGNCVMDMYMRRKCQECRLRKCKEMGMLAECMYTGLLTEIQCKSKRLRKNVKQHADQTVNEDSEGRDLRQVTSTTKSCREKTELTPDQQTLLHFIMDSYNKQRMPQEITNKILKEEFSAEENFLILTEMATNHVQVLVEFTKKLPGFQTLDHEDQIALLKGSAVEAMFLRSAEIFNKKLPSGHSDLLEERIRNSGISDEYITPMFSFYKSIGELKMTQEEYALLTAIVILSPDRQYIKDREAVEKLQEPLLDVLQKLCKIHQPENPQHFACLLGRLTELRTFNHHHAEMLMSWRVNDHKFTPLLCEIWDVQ
Chain of Peroxisome proliferator-activated receptor delta (Homo sapiens) (Q03181 whole entry, looked up): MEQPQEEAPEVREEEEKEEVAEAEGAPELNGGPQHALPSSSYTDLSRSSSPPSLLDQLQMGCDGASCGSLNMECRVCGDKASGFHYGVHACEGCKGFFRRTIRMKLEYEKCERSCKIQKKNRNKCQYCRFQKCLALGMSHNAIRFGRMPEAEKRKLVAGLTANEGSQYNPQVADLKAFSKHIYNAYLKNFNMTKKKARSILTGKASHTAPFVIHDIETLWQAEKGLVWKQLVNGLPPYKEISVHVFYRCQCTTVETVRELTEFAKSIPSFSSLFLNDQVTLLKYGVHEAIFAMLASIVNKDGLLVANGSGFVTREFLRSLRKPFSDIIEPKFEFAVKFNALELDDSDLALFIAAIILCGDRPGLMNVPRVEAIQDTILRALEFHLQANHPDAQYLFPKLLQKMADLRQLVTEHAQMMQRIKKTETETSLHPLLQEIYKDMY

OCCN1CCN(CCCN2c3ccccc3Sc3ccc(C(F)(F)F)cc32)CC1
active: [1] 26.6 µM | [3] 11.9 µM | [5] 29.8 µM
inactive: [2] | [4] | [6] | [7]

CC1(C)CC(O)CC(C)(C)N1
inactive: [1] | [2] | [3] | [8] | [5] | [7]

O=[N+]([O-])c1cccc(C(F)(F)F)c1
inactive: [1] | [2] | [3] | [8] | [5] | [9] | [7] | [10]

C=CCn1c(=O)n(CC=C)c(=O)n(CC=C)c1=O
inactive: [1] | [2] | [3] | [8] | [7] | [10]

c1cnccn1
inactive: [1] | [2] | [3] | [4] | [5] | [6] | [9]

CCC(=O)OC(=O)CC
inactive: [1] | [2] | [3] | [4] | [6]

c1ccsc1
inactive: [1] | [2] | [3] | [8] | [5] | [9] | [7] | [10]

CC1(C)CCC[C@]2(C)[C@H]3CCO[C@]3(C)CC[C@@H]12
inactive: [1] | [2] | [3] | [8] | [5] | [9] | [7] | [10]

CCC(CC)C(C)CCOC(C)=O (stereo not drawn)
inactive: [1] | [2] | [3] | [8] | [9] | [7] | [10]

C=Cc1cccc(C)c1
inactive: [1] | [2] | [3] | [8] | [5] | [9] | [7] | [10]

NC(=O)c1cccc([N+](=O)[O-])c1
inactive: [1] | [2] | [3] | [8] | [9]

C1CCC(SSC2CCCCC2)CC1
inactive: [1] | [2] | [3] | [8] | [9] | [7]

CC(=O)OCC=C(C)C
inactive: [1] | [2] | [3] | [8] | [9] | [7] | [10]

CC(=O)CC(=O)Nc1ccc(S(=O)(=O)O)cc1
inactive: [1] | [2] | [3] | [8] | [5] | [9] | [7] | [10]

O=C(O)[C@H](O)[C@@H](O)[C@H](O[C@@H]1O[C@H](CO)[C@H](O)[C@H](O)[C@H]1O)[C@H](O)CO
inactive: [1] | [2] | [3] | [8] | [7] | [10]

CN(C)CCN1CCN(c2cccc(Cl)c2)C1=O
inactive: [1] | [2] | [3] | [8] | [5] | [9] | [7] | [10]

CC(=O)c1ccc(C(C)=O)cc1
inactive: [1] | [2] | [3] | [4] | [5] | [6] | [7]

Cc1c(C)c2c(c(C)c1O)CC[C@@](C)(CCC[C@H](C)CCC[C@H](C)CCCC(C)C)O2
inactive: [1] | [2] | [3] | [8] | [9] | [7] | [10]

CCc1cccc(CC)c1NC(=O)CN(CC(=O)O)CC(=O)O
inactive: [1] | [2] | [3] | [8] | [5] | [9] | [7] | [10]

CC1=Nc2ccccc2C1(C)C
inactive: [1] | [2] | [3] | [8] | [5] | [7] | [10]

Cc1cccc2cccnc12
inactive: [1] | [2] | [3] | [8] | [7] | [10]

CC[N+](CC)(CC)CCOC(=O)C(C1CCCC1)C1CCCC1
inactive: [1] | [2] | [3] | [8] | [5] | [9] | [7] | [10]

CCC(COC(=O)CCS)(COC(=O)CCS)COC(=O)CCS
inactive: [1] | [2] | [3] | [4] | [5] | [6] | [9] | [7] | [10]

C=C(C)c1cccc(C(=C)C)c1
inactive: [1] | [2] | [3] | [4] | [5] | [6] | [9]

O=C1C(c2[nH]c3ccc(S(=O)(=O)O)cc3c2O)=Nc2ccc(S(=O)(=O)O)cc21
inactive: [1] | [2] | [3] | [8] | [7] | [10]

O=C1CCc2cc(OCCCCc3nnnn3C3CCCCC3)ccc2N1
inactive: [1] | [3] | [8] | [4] | [5] | [6] | [9] | [10]

O=C1OC2(c3ccc(O)cc3Oc3cc(O)ccc32)c2ccc(N=C=S)cc21
inactive: [1] | [3] | [8] | [5] | [6] | [9]

O=C(O)Cc1ccc2c(c1)C(=O)c1ccccc1CO2
inactive: [1] | [2] | [5] | [9] | [10]

CC(CCc1ccccc1)NCC(O)c1ccc(O)c(C(N)=O)c1 (stereo not drawn)
inactive: [1] | [2] | [6] | [9]
